High-throughput results: PubChem, National Center for Advancing Translational Sciences (NCATS)
GLS inhibitor = qHTS for Inhibitors of Glutaminase (GLS); GLS enzymatic activity, qHTS titration; 0.21% of 410,000 active; Potency, µM (doses to about 45.5 µM), for the others: top-dose activity change, negative = inhibition, hits mostly inhibitors; also: % is scaled to controls: 0 for no effect and ±100 for the full control effect
Target sequence (O94925 whole entry, looked up): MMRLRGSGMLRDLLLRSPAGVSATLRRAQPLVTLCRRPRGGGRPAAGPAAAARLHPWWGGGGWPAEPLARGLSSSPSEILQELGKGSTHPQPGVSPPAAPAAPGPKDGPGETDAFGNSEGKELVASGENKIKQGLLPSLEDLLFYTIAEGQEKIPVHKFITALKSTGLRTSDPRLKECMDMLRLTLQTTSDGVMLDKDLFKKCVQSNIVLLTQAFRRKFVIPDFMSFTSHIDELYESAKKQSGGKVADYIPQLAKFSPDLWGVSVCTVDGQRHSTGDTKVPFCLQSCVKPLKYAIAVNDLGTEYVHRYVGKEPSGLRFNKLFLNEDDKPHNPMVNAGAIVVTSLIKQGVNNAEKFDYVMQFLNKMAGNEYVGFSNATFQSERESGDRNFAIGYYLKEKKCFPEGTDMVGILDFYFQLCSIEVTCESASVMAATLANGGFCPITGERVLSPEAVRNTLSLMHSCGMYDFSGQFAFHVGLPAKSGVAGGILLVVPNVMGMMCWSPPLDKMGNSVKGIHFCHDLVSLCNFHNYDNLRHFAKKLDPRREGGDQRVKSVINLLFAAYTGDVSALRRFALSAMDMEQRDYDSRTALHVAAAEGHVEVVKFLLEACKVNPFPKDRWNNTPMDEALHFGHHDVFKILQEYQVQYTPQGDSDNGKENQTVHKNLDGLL
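Glutamate formation by hKGA was monitored fluorometrically using coupled glutamate oxidase, HRP and Amplex Red. Substrate was added as 1 mM L-glutamine solution; incubation was 30 min at RT after an initial read.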
12-LOX inh = Primary qHTS assay for inhibitors of human arachidonate 12S-lipoxygenase (ALOX12): Round 2 | purified 12hLO, xylenol orange hydroperoxide absorbance | Potency, µM (doses to about 108 µM), for inactives: at the top dose activity change, negative = inhibition, hits mostly inhibitors | AID 1671190, 2021 | Polyunsaturated fatty acid lipoxygenase ALOX12 (Homo sapiens), P18054 | 1.1% of 580,000 active; also: % is scaled to controls: 0 for no effect and ±100 for the full control effect
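Purified human 12hLO (150 nM final) in 25 mM Hepes, 0.01% Triton X-100, pH 7.0 was preincubated 15 min at room temperature with compound. Then 40 uM arachidonic acid was added, 30 min. Hydroperoxide was read by Fe-XO absorbance ratio 573/405 nm.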
GLP1R inv ag = qHTS of GLP-1 Receptor Inverse Agonists (Inhibition Mode) | HEK293 GLP-1R CRE-luciferase, luminescence, 24 h; GLP-1R form is constitutively active | 1.6% of 410,000 active | Potency, µM (titrated, usually from 38.3 µM), for the others: at the top dose activity change, negative = inhibition, most hits filed as inhibitors | AID 624417, 2012; also: % is scaled to controls: 0 for no effect and ±100 for the full control effect; nearly all actives have a fitted effect of over 55% in size
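Assay principle: reduced luminescence from a cAMP-responsive reporter in HEK293 cells co-expressing a constitutively active GLP-1R. Conditions: 24 hr compound incubation, 37 deg C, 5% CO2.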
GLP1R ag = qHTS of GLP-1 Receptor Agonists. Glucagon-like peptide 1 receptor (Homo sapiens), P43220. HEK293 GLP-1R CRE-luciferase, luminescence, 4-6 h; cells express a hypersensitive GLP-1R form. Potency, µM (top dose mostly 45.6 µM), for the others: at the top dose activation, usual class: activators. 0.007% of 380,000 active. AID 624172, 2012; also: % of control where 0% means no effect
GRP78 ERSR act = qHTS for Inducers of the Endoplasmic Reticulum Stress Response (ERSR) in Human Glioma: qHTS; U87-MG GRP78 promoter luciferase reporter, 16 h; Potency, µM, inactives show top-dose activation, actives largely listed as activators; 0.02% of 420,000 active; AID 602332, 2012; also: series mostly up to about 76 µM; % of control where 0% means no effect; nearly all actives have a fitted effect of over 35% in size
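ERSR induction read as luciferase luminescence (Bright-Glo, 10 min at room temperature) in stably transfected human U87-MG glioma cells exposed to compounds for 16 h, using GRP78 as sensor.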
PTHR1 ag = qHTS for PTHR1 Agonists: Primary Screen | HEK293 GP2 PTHR1 cells, GloSensor cAMP luminescence, 1 h | AID 743266, 2014 | Potency, µM (series often up to 115 µM), for the others: at the top dose activation, most hits filed as activators | 0.075% of 410,000 active; also: nearly all actives have a fitted effect of over 55% in size
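HEK-293-derived GP2 cells expressing PTHR1 and a GloSensor cAMP reporter, 3,000/well, plated overnight, given luciferin plus IBMX (each 0.5 mM as added) for 1 h at 37 °C, then compound for 1 h at 37 °C. Luminescence was read after 15 min at room temperature.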
An asterisk follows results filed as active; i = inactive; ? = inconclusive; nt = not tested or not shown; [ ] = dose if it differs, or a comment. Rows were chosen to be rich in hits. Some 2.3% of all compounds tested hit in one or more screens of this group. Calls follow the shape of the dose curve; as a rule, active = well fitted curve in the direction sought with a large enough effect; inconclusive = small, poorly fitted or top-dose-only effect, or another doubt; inactive = no such curve, though single readings can be large; an effect the other way counts as inactive or inconclusive. Potency is read from the fitted curve at half-maximal effect.

SMILES | GLS inhibitor | 12-LOX inh | GLP1R inv ag | GLP1R ag | GRP78 ERSR act | PTHR1 ag
CC1C[N+](=C2C=C(N3CCOCC3)CC(C)(C)C2)CC(C)O1 (configuration not stated) | 17% | 28µM* | 14% | 9% | -2% | i
COc1cccc(-c2nnc3n2N=C(c2cc(OC)ccc2OC)CS3)c1 | 10% | -14% | 0% | 19% | -1% | -20%
N#CCCN(C(=O)CCl)c1cccc(Cl)c1 | -3% | -21% | 2.2µM* | -5% | -14% | -43%
Cc1cc(C)c2nc(N(CCCN(C)C)C(=O)c3ccc(S(=O)(=O)N4CCCCCC4)cc3)sc2c1 | 3% | ? | 13µM* | -6% | -10% | i
CCOc1ccccc1N1CSC2=C(C#N)C(c3c(OC)ccc4ccccc34)CC(=O)N2C1 (configuration not stated) | -3% | 3.2µM* | -6% | -3% | -3% | -2%
OC(CNCc1ccccc1)Cn1ccc2ccccc21 (configuration not stated) | -1% | ? | ? | 7% | -2% | i
Cc1ccc(/C=C(/C#N)C(=O)NC2CCCC2)cc1C | nt | 29% | nt | nt | nt | nt
CC(C)(C)c1csc(N/N=C/c2cccnc2)n1 | 11µM* | ? | -29% | 14% | 6% | -45%
CCOC(=O)c1c(Nc2cccc(C(=O)OC)c2)nnc(-c2ccccc2)c1-c1ccccc1 | 4% | -29% | 1% | -6% | -5% | -18%
O=C(Nc1nc2ccccc2s1)NC1CC(=O)N(c2cccc(F)c2)C1 (configuration not stated) | nt | 12% | nt | nt | nt | nt
Cc1nc(Nc2ccc(Cl)cc2Cl)sc1C(=O)Nc1ccccc1 | -2% | -20% | 10µM* | 11% | 2% | -16%
CC(C)=CCN1CCN(Cc2ccccn2)CC1 | nt | 15% | nt | nt | nt | nt
Cc1[nH]c(C(=O)O)c(C#N)c1C(=O)c1ccccc1 | 8% | 0% | 1% | 0% | -4% | -15%
Cc1cc(C)c2c(NC(=O)CCl)nn(C)c2n1 | 1% | 3% | ? | -4% | 40µM* | -7%
COc1cccc2cc(-c3cc(=O)oc4cc(O)ccc34)c(=O)oc12 | nt | -24% | nt | nt | nt | nt
CNC(=O)CCn1ncc2cc(OCc3ccccc3-c3ccc(F)cc3C)ccc21 | nt | 63µM* | nt | nt | nt | nt
C(=C\c1sc(Nc2ccccc2)n[n+]1-c1ccccc1)/c1ccccc1 | -5% | 50µM* | -5% | -4% | -3% | i
O=C(NC1CCCCCCC1)c1cc(F)c(F)cc1Cl | 13% | 0% | ? | 8% | 7% | 2%
CN(C(=O)CSc1nc2ccc(NC(=O)c3ccccc3F)cc2s1)c1ccccc1 | 5% | 0% | 13% | nt | 0% | -16%
CC1CN(Cc2c(O)ccc3c2oc(=O)c2ccccc23)CC(C)O1 (configuration not stated) | 6% | 5.6µM* | 20% | 17% | -1% | -46%
Cn1nc([N+](=O)[O-])nc1Sc1nnc(-c2ccccc2)o1 | 0% | -3% | 5.6µM* | -3% | -8% | i
Oc1cccc(C2c3[nH]c4ccccc4c3CCN2Cc2ccoc2)c1 (configuration not stated) | 9% | 28% | ? | -1% | 2% | -8%
C/C(=N/NC(N)=S)C1=CC(C)(C)CCC1 | nt | 6.3µM* | nt | nt | nt | nt
